Compound activity as filed in PubChem BioAssay.
Giardia kill – Giardia lamblia killing | 0.15% of 340,000 active | activity change, % at 7.66 µM, hits read low | Giardia lamblia trophozoite viability; in the data active = activity change below about -80%; inconclusive = between about -30% and that limit;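 also: parasites exposed to compound for two days anaerobically before the ATP read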
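Compounds were tested on trophozoites seeded at 100 cells/well and held 48 hrs at 37 deg C anaerobically. An ATP-based luminescent kit measured the remaining live cells.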
ELG1 repair inh – inhibitors of ELG1-dependent DNA repair in HEK293T cells. HEK293T ELG1-luciferase reporter, luminescence, 16 h; DNA damage induced by 5-fluorouridine. Potency, µM (top dose mostly 46.1 µM), for inactives: top-dose activity change, negative = inhibition, hits mostly inhibitors. 2.3% of 330,000 active. AID 504467; also: potency is read from the fitted curve at half-maximal effect; nearly all actives have a fitted effect of over 55% in size
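HEK293T cells expressing luciferase-tagged ELG1 (2,000/well) received 5-Fluorouridine plus compound or DMSO for 16 hr at 37 °C. Luciferase was read by ONE-Glo luminescence after 30 min at room temperature.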
DT40 TDP1 no CPT – qHTS for Inhibitors of human tyrosyl-DNA phosphodiesterase 1 (TDP1): qHTS in cells in absence of CPT; Potency, µM (titrated, usually from 46.2 µM), inactives show at the highest dose activity change, negative = growth inhibition, usual class: inhibitors; 15% of 420,000 active; DT40 Tdp1-/- hTDP1 cells, no CPT, ATP luminescence, 48 h; also: potency is read from the fitted curve at half-maximal effect; nearly all actives have a fitted effect of over 55% in size
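Growth of hTDP1-complemented DT40 Tdp1-knockout cells is measured by ATP luminescence after at least 48 hr compound exposure at 37 °C, with DMSO substituting for the 20 nM CPT used in the parallel screen.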
DT40 TDP1 CPT – growth inhibition of DT40 Tdp1-/-;hTDP1 cells with camptothecin (screen for TDP1 inhibitors); chicken DT40 Tdp1-/-;hTDP1 cells + 20 nM CPT, ATP luminescence, 48 h; Potency, µM (titrated, usually from 46.2 µM), for the others: at the top dose activity change, negative = growth inhibition, most hits filed as inhibitors; 12% of 420,000 active; AID 686979; also: potency is read from the fitted curve at half-maximal effect; nearly all actives have a fitted effect of over 55% in size
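Chicken DT40 Tdp1-/- cells stably complemented with human TDP1 were seeded at 400 cells/well in medium containing 20 nM camptothecin, exposed to pin-transferred compounds, and grown at 37 °C for at least 48 hr. Viability was read as ATP luminescence.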
TDP1 block – inhibitors of human tyrosyl-DNA phosphodiesterase TDP1; Q9NUW8; recombinant TDP1, AlphaScreen DNA substrate cleavage; Potency, µM (titrated, usually from 130 µM), for the others: at the top dose activity change, negative = inhibition, usual class: inhibitors; 0.28% of 350,000 active; also: potency is read from the fitted curve at half-maximal effect; nearly all actives have a fitted effect of over 40% in size
Target sequence (Q9NUW8 whole entry, looked up): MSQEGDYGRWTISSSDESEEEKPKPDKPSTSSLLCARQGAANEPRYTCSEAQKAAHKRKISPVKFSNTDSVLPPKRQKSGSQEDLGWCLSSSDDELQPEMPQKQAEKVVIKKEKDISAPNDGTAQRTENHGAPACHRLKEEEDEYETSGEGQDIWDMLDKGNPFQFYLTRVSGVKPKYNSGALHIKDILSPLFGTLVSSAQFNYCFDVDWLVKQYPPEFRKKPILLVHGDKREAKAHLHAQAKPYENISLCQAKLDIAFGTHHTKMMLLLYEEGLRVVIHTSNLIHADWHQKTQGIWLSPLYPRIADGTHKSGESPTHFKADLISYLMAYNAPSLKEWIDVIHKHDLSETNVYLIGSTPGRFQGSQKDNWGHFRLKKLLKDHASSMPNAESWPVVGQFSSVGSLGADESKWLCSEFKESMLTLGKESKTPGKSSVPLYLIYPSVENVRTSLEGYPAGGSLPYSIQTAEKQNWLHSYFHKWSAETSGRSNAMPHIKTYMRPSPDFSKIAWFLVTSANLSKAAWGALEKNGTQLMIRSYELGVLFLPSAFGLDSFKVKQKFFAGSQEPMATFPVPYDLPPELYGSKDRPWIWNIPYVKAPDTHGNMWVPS
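AlphaScreen read-out: signal falls as enzyme removes the 3' tyrosine-FITC from a 5'-biotinylated DNA oligo (15 nM, 5 min, RT). Enzyme was E. coli-made recombinant Tdp1 at 1 nM, exposed to compound for 15 min beforehand; beads 10 ug/ml, 10 min.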
IL1B secr inh – inflammasome signaling inhibition, IL-1 beta readout. THP-1 LPS/ATP IL-1B secretion, AlphaLISA, 16 h; active compounds read low. activity change, % at 57.5 µM. 4.7% of 360,000 active. AID 743279; in the data active = activity change below about -50%; inconclusive = mostly about -30% to -49%
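THP-1 cells pretreated 1 hr with compounds (up to 57.5 uM final), then stimulated with LPS (250 ng/mL final) plus ATP (1.25 mM final); secreted IL-1B measured by AlphaLISA after 16 hr, decreased signal indicating inhibition.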
* = called active by the depositor. Shown are actives, neighbours in structure and some others; about 19% of the full set was active somewhere. Unless noted, calls follow the shape of the dose curve; as a rule, active = well fitted curve in the direction sought with a large enough effect; inconclusive = small, poorly fitted or top-dose-only effect, or another doubt; inactive = no such curve, though single readings can be large; an effect the other way counts as inactive or inconclusive. % is scaled to controls: 0 for no effect and ±100 for the full control effect.

How did COc1ccc(S(=O)(=O)NCCCC(=O)Nc2ccc(Sc3ccc(N)cc3)cc2)cc1 do in these assays?
TDP1 block: 17%

What do the screens show for `c1ccc(COc2ncnc3c2ncn3CCCN2CCN(c3ccccn3)CC2)cc1`?
Giardia kill: -2; DT40 TDP1 no CPT: 16µM*; DT40 TDP1 CPT: inconclusive; IL1B secr inh: -26

How did Cc1ccc(SCc2cc(=O)[nH]c(Nc3nc(C)c4ccc(C)cc4n3)n2)cc1 do in these assays?
Giardia kill: -15; ELG1 repair inh: 12%; DT40 TDP1 no CPT: inconclusive; DT40 TDP1 CPT: inconclusive; TDP1 block: 4%; IL1B secr inh: 22

How did COc1cc(OC)c(C(=O)O/N=C(\N)c2ccc(C)cc2)cc1OC do in these assays?
Giardia kill: 9; ELG1 repair inh: 20%; DT40 TDP1 no CPT: inconclusive; DT40 TDP1 CPT: inconclusive; IL1B secr inh: inconclusive

Results for O=C(Nc1ccc(Cl)cc1)c1cc(S(=O)(=O)N2CCCCC2)ccc1N1CCOCC1 ?
DT40 TDP1 no CPT: inconclusive; DT40 TDP1 CPT: -29%; IL1B secr inh: -11

What do the screens show for `COc1ccc2sc(-c3ccc(N(C)C)cc3)c(C#CCCO)c2c1`?
Giardia kill: 12; ELG1 repair inh: -26%; DT40 TDP1 no CPT: 16µM*; DT40 TDP1 CPT: inconclusive; TDP1 block: 4%; IL1B secr inh: -9

What do the screens show for `COc1cccc(NC(=O)CN(C)C(=O)c2ccc3[nH]c4c(c3c2)CC(C)CC4)c1` (stereo not given)?
Giardia kill: 14; ELG1 repair inh: 11%; DT40 TDP1 no CPT: inconclusive; DT40 TDP1 CPT: inconclusive; TDP1 block: 2%; IL1B secr inh: inconclusive

Results for CCn1c(SCc2ccc(Cl)c(Cl)c2)nnc1C(C)NC(=O)c1ccc(OC)cc1 (stereo not given) ?
Giardia kill: -28; ELG1 repair inh: inconclusive; DT40 TDP1 no CPT: 16µM*; DT40 TDP1 CPT: 16µM*; TDP1 block: 0%; IL1B secr inh: -8

How did Cc1ccc(S(=O)(=O)c2nc(-c3ccco3)oc2SCc2ccc(F)cc2)cc1 do in these assays?
DT40 TDP1 no CPT: inconclusive; DT40 TDP1 CPT: 21µM*; TDP1 block: 0%

How did CC(C)CNC(=O)C(=O)Nc1c2c(nn1-c1ccccc1)CS(=O)(=O)C2 do in these assays?
DT40 TDP1 no CPT: -7%; DT40 TDP1 CPT: 0%; TDP1 block: 3%

Results for O=C(CCCn1c(=O)[nH]c2ccccc2c1=O)NCCSCc1ccccc1 ?
Giardia kill: -14; ELG1 repair inh: 4%; DT40 TDP1 no CPT: -25%; DT40 TDP1 CPT: -21%; TDP1 block: 0%; IL1B secr inh: 21

How did O=c1[nH]c2ccccc2nc1CCc1ccccc1 do in these assays?
Giardia kill: inconclusive; ELG1 repair inh: inconclusive; DT40 TDP1 no CPT: -9%; DT40 TDP1 CPT: -7%; TDP1 block: 1%; IL1B secr inh: 26

What do the screens show for `CC(C)NC(=O)C1C(c2ccccc2)=Nc2ccccc2N1C(=O)c1cc(Cl)cc(Cl)c1` (stereo not given)?
DT40 TDP1 no CPT: inconclusive; DT40 TDP1 CPT: 23µM*; IL1B secr inh: 1

How did Cc1ccc(S(=O)(=O)/N=C(/Nc2ccc([N+](=O)[O-])cc2[N+](=O)[O-])c2ccccc2)cc1 do in these assays?
Giardia kill: inconclusive; ELG1 repair inh: 23µM*; DT40 TDP1 no CPT: inconclusive; DT40 TDP1 CPT: inconclusive; TDP1 block: 6%; IL1B secr inh: -67*

What do the screens show for `Cc1cc(C)n2[nH]c(=O)cc2n1`?
DT40 TDP1 no CPT: -10%; DT40 TDP1 CPT: -11%; IL1B secr inh: 10
